Only some compounds are listed: those with a hit (about 7.2% of all), similar ones and a draw of the others.
Sm TGR inh: inhibitors of Schistosoma mansoni thioredoxin glutathione reductase. Q962Y6. Potency, µM (top dose mostly 114 µM), for the others: at the top dose activity change, negative = inhibition, hits mostly inhibitors. actives 3% (n = 360,000). AID 485364. purified TGR, DTNB reduction, TNB absorbance 405 nm; further: nearly all actives have a fitted effect of over 60% in size
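Kinetic colorimetric format: TGR-catalysed, NADPH-driven DTNB reduction monitored via TNB absorbance. Enzyme dispensed at 20 nM; compound exposure 15 min at room temperature before reaction start.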
RE007 growth inh: less growth of the S. pombe RE007 Vpr strain. S. pombe RE007 Vpr strain, BacTiter-Glo ATP luminescence, 24 h. Potency, µM (titrated, usually from 92.2 µM), for inactives: at the top dose activity change, negative = less growth, most hits filed as inhibitors. actives 0.21% (n = 360,000). AID 651644; active means well fitted falling curve with a large enough effect; inconclusive means small, poorly fitted or top-dose-only effect; inactive means no such curve, though single readings can be large or run the other way; further: nearly all actives have a fitted effect of over 50% in size
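Fission yeast strain RE007, carrying one chromosomally integrated HIV-1 vpr copy, was seeded at OD 0.01 in PMG+AL medium with 23 nL pinned compound. After 24 h at 30 °C and 99% humidity, viability was read by BacTiter-Glo luminescence.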
HCV inhibitor: inhibitors of hepatitis C virus infection; Huh7.5.1 HCVcc-Cre infection, luciferase reporter, 44 h; Potency, µM (series often up to 41.8 µM), for the others: top-dose activity change, negative = inhibition, actives largely listed as inhibitors; actives 3.4% (n = 340,000)
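After 44 h co-culture of compound, cells and HCVcc-Cre (~0.5 moi), substrate is added for 15 min at room temperature and luciferase measured over 15 sec. Cells were seeded at 1,000/well and pre-cultured 4 h.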
Marburg entry inh: blocks Marburg virus binding to or entry into cells | Marburg virus pseudotyped entry inhibition, cell reporter | Potency, µM (titrated, usually from 37.8 µM), for inactives: at the top dose activity change, negative = inhibition, most hits filed as inhibitors | actives 1.8% (n = 300,000); calls by dose curve; tested in HEK293 cells
LASV entry inh: inhibitors of Lassa virus binding or cell entry; Lassa virus pseudotype entry inhibition, cell reporter; Potency, µM (titrated, usually from 37.9 µM), inactives show at the top dose activity change, negative = inhibition, actives largely listed as inhibitors; actives 1.2% (n = 300,000); AID 540256; calls by dose curve; tested in HEK293 cells; further: nearly all actives have a fitted effect of over 50% in size
FMDV inh: antivirals against foot and mouth disease virus. Potency, µM (top dose mostly 57.9 µM), for inactives: at the top dose activity change, negative = inhibition, most hits filed as inhibitors. FMDV antiviral cell-based qHTS. actives 1.2% (n = 410,000); calls by dose curve; tested in HEK293T cells; further: read-out not given here; nearly all actives have a fitted effect of over 45% in size
Numbers without * were called inactive; ? = inconclusive; . = no result shown; ! = a repeat was not active; [ ] = another dose, or the depositor's remark. Unless noted, the call rests on the fitted dose curve; in most records, active means well fitted curve in the direction sought with a large enough effect; inconclusive means small, poorly fitted or top-dose-only effect, or another doubt; inactive means no such curve, though single readings can be large; an effect the other way counts as inactive or inconclusive. On the % scale 0 is the no-effect control and ±100 the full control effect; potency means the concentration at half of the fitted maximal effect.

SMILES | Sm TGR inh | RE007 growth inh | HCV inhibitor | Marburg entry inh | LASV entry inh | FMDV inh
COc1ccc(O)c(CN2CCC3(CC2)c2ccccc2[C@@H](NC(=O)c2cccc(F)c2)[C@@H]3OC)c1 | . | . | . | . | . | 2%
COc1cc(OC)c(C(C)=O)c(O)c1C | . | . | . | . | . | -6%
CCC1(C2CCN(C(=O)c3coc4c3C(=O)CCC4)CC2)NC(=O)N(CCc2scnc2C)C1=O (stereo unspecified) | . | . | . | . | . | 11%
Cc1ccc(NC(=O)c2cccc(Oc3ccc([N+](=O)[O-])cc3)c2)c(C(=O)O)c1 | -1% | ? | 13% | . | . | -2%
N/C(=N\OC(=O)/C=C/c1ccccc1)c1ccccn1 | . | -23% | 2% | 7.9µM* | -26%[46.1 µM] | -34%
CCOC(=O)N[C@](Nc1sc2c(c1C(N)=O)CCCC2)(C(=O)OCC)C(F)(F)F | . | . | . | -5% | . | .
Oc1ccc(Nc2nc(-c3ccc(Cl)cc3)cs2)cc1 | . | . | . | . | . | 27%
CCc1ccc(NC(=O)c2ccc(F)c(S(=O)(=O)N(CC)c3ccccc3)c2)cc1 | 0% | 1% | ? | ? | ? | ?
COc1ccccc1N1CCN(C(CNC(=O)c2ccc3c(c2)OCO3)c2cccnc2)CC1 (stereo unspecified) | -23% | 20% | 11µM* | -29% | 21% | -30%
COCCn1c(C)cc(C(=O)CSc2nc(C)nc3sc4c(c23)CCC4)c1C | . | -2% | 10µM* | 3.7µM* | 10µM* | 7%
CCc1ccccc1OCC(=O)Nc1ccc(F)c(S(=O)(=O)N2CCOCC2)c1 | 0% | -3% | ? | -28% | -4% | 9%
Cc1c(NS(=O)(=O)c2ccccc2)cc(C(C)C)c(O)c1S(=O)(=O)c1ccc(Cl)cc1 | 1% | . | . | 11µM* | -19%[46.1 µM] | -3%
Cc1ccccc1OCCn1cc(C(=S)N2CCCC2)c2ccccc21 | . | -7% | 11µM* | ? | -3% | -24%
CSc1cccc(NC(=O)Cn2c(=O)n(Cc3ccccc3)c(=O)c3sc4ccccc4c32)c1 | 6% | . | . | -12%[46.1 µM] | -9%[46.1 µM] | ?
COc1ccccc1CCN1CCCC(CN(C)CC(C)(C)CO)C1 (stereo unspecified) | -3% | -10% | 13% | 13µM* | ? | -16%
CN(C)C(=S)Nc1ccc(Br)c(Cl)c1 | 9% | -24% | 0% | -24%[14.2 µM] | 0% | 0%
COc1ccc(-c2nc(CNC(=O)Nc3ccccc3)c(C)o2)c(OC)c1 | ? | . | . | . | -24%[46.1 µM] | 19%
COc1ccc(/C(C)=N/Nc2ccccc2Cl)c(O)c1 | 14µM* | 39% | -16% | ? | ? | 34%
CC(=O)Nc1cccc(C(=O)NCc2ccc3c(c2)CCN3C(C)=O)c1 | -1% | . | . | . | -1%[46.1 µM] | 20%
Cc1ccc(C)c(Cn2c(=O)n(CCCCC(=O)NCc3ccc4c(c3)OCO4)c(=O)c3ccccc32)c1 | 0% | . | . | ? | -14%[46.1 µM] | -11%
O=C(c1cc(COc2cccc3cnccc23)on1)N1CCCC(CCCO)C1 (stereo unspecified) | 2% | -8% | 1.4µM* | . | . | 32µM*
OCCNCc1cc(Br)ccc1OCc1ccc(Cl)cc1Cl | -1% | 21% | 11µM* | 11µM* | 11µM* | 0%
COc1cc2c(cc1OC)CN(c1nc(CN3CCOCC3)nc3sc4c(c13)CCCC4)CC2 | -6% | -16% | ? | ? | ? | ?
Cc1ccc(NC(=O)CC(C)S(=O)(=O)c2ccc3c(c2)NC(=O)CO3)c(C)c1 (stereo unspecified) | 5% | . | . | . | 0%[46.1 µM] | -20%
O=c1ccc(-c2ccc(S(=O)(=O)Nc3ccccc3Cl)o2)n[nH]1 | 40µM* | 0% | 13% | . | . | 4%
SMILES | Sm TGR inh | RE007 growth inh | HCV inhibitor | Marburg entry inh | LASV entry inh | FMDV inh
Nc1nc(Nc2ccccc2)nc2c1ncn2[C@@H]1O[C@H](CO)[C@@H](O)[C@H]1O | . | -8%[18.4 µM] | 2µM* | 11% | 2% | -17%
Cc1ccc(/C=C/C(=O)N2CCN(c3ccc(F)cc3)CC2)o1 | 50µM* | . | -16% | -1% | 9% | ?
COc1c(N2CCN(C(=S)NCc3ccccc3)C(C)C2)c(F)cc2c(=O)c(C(=O)O)cn(C3CC3)c12 (stereo unspecified) | 19% | -3% | 10µM* | -23% | 11% | -23%
COc1ccc(-n2c(O)c(/C=N/NS(=O)(=O)c3ccc(C)c([N+](=O)[O-])c3)c3ccccc3c2=O)cc1OC | 10µM* | 2% | 1% | . | . | 1%
NC(=O)CSc1nc2ccc(NC(=O)COc3ccccc3)cc2s1 | -1% | . | . | 18%[46.1 µM] | -2%[46.1 µM] | 32%
S=c1nc(-c2ccccc2)n(CCCn2ccnc2)c2c1CCCC2 | 45µM* | -2% | 2% | . | . | -23%
Oc1cccc(NC(=S)Nc2ccc(SC(F)F)cc2)c1 | ? | -4% | 8% | ? | 4% | -1%
CC(=O)N1/C(=C/c2ccc(N(C)C)cc2)C(=O)c2ccccc21 | 28µM* | 4% | 25% | 13µM* | ? | 20µM*
CC(Oc1ccc(Cl)cc1Cl)C(=O)Nc1ccc(N2CCN(C)CC2)cc1 (stereo unspecified) | 5% | 40% | ? | 12µM* | ? | -14%
CCC(=O)OCOc1ccc(/C=C2/CCC(CN(C)C)C2=O)cc1 (stereo unspecified) | . | 8.9µM* | ? | ? | ? | 32µM*
COc1ccc(Cl)cc1S(=O)(=O)Nc1cccc(-c2ccc(N3CCOCC3)nn2)c1 | -4% | . | . | . | -7%[46.1 µM] | 28%
N#C/C(=C\c1ccc(-c2cc(Cl)ccc2Cl)o1)C(=O)Nc1ccccc1C(=O)O | -12% | . | . | . | ? | 57%
COc1ccc(/C(O)=C2/C(=O)C(=O)N(CCCN(C)C)C2c2ccc(C)o2)cc1Cl (stereo unspecified) | 45µM* | . | . | . | . | .
O=C(CC1C(=O)NCCN1Cc1ccoc1)NCc1cccc(OC(F)(F)F)c1 (stereo unspecified) | 25µM* | -4% | 2% | . | . | -5%
Cc1cnccc1CN(C)Cc1cn(C)nc1-c1cccc(Cl)c1 | ? | -32% | -12% | ? | ? | -9%
COc1cc(OC)cc(C(=O)NNC(=O)CCNS(=O)(=O)c2ccc(C)c(C)c2)c1 | -2% | 5% | -2% | -9% | 1% | 0%
COc1ccc(-c2ccc(CCC(=O)O)n2-c2ccccc2OC)cc1 | 11µM* | 9% | -11% | . | . | 0%

Assay outcomes as filed in PubChem BioAssay.
